Assay results taken from the supplement of paper PMC12808144.
Unmarked numbers belong to inactive results.

Experiments:
Mel-DCC-11 = experiment: cell viability relative to DMSO control (fraction of DMSO control); higher = less cytotoxic, active = 0.5 or less; conditions: 1 µM; 120 h
In short: (§1)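 Patient-derived Mel-DCC-11, its resistant subline Mel-DCC-11-R (alone and with 8 µM of its selecting drug) and NHEM-hTERT immortalized melanocytes were exposed for 120 h to 315 approved anti-cancer drugs at 1 µM in duplicate. Luminescence was read with ATPlite 1step. Viability was normalised to vehicle controls and averaged over duplicates.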

NHEM-hTERT = experiment: as above; conditions: 1 µM; 120 h
In short: as §1

Mel-DCC-11-R = experiment: cell viability relative to DMSO control (fraction of DMSO control); higher = less cytotoxic, active = 0.8 or less; conditions: 1 µM, 120 h
In short: as §1

Row | Compound | cell viability (Mel-DCC-11) | cell viability (NHEM-hTERT) | cell viability (Mel-DCC-11-R; vemurafenib co-treatment 0 µM) | cell viability (Mel-DCC-11-R; vemurafenib co-treatment 8 µM)
1 | O=C1c2c(O)ccc(O)c2C(=O)c2c(NCCNCCO)ccc(NCCNCCO)c21 [Mitoxantrone] | 1.26 | 0.695 | 1.26 | 0.574 (active)
2 | COc1cc(C[C@H]2C(=O)OC[C@@H]2Cc2ccc(OC)c(OC)c2)ccc1O [Arctigenin] | 3.4 | 1.21 | 1.01 | 0.855
3 | O=S(=O)([O-])CCS.[Na+] [Mesna] | 1.18 | 1.09 | 1.11 | 1.08
4 | c1cn2cc(-c3ccc4cn[nH]c4c3)nc(Nc3ccc(N4CCOCC4)cc3)c2n1 [Entospletinib] | 0.988 | 0.558 | 0.904 | 0.877
5 | Cl.Cl.O=C1c2c(O)ccc(O)c2C(=O)c2c(NCCNCCO)ccc(NCCNCCO)c21 [Mitoxantrone hydrochloride] | 1.08 | 0.797 | 1.14 | 0.477 (active)
6 | CC[C@@]1(O)C(=O)OCc2c1cc1n(c2=O)Cc2cc3c(CN(C)C)c(O)ccc3nc2-1.Cl [Topotecan hydrochloride] | 0.346 (active) | 0.768 | 0.645 (active) | 0.339 (active)
7 | COc1ccc2[nH]cc(CCNC(C)=O)c2c1 [Melatonine] | 0.874 | 0.936 | 0.786 (active) | 0.839
8 | Nc1nc(=O)c2c(CCc3ccc(C(=O)N[C@@H](CCC(=O)O)C(=O)O)cc3)c[nH]c2[nH]1 [Pemetrexed acid] | 0.933 | 1.19 | 1.22 | 0.964
9 | CO[C@H]1C=CO[C@@]2(C)Oc3c(C)c(O)c4c(O)c(c(/C=N/N5CCN(C)CC5)c(O)c4c3C2=O)NC(=O)/C(C)=C\C=C/[C@H](C)[C@H](O)[C@@H](C)[C@@H](O)[C@@H](C)[C@H](OC(C)=O)[C@@H]1C [Rifampicin] | 0.597 | 1.03 | 0.882 | 0.848
10 | CC(C)Cn1cnc2c(N)nc3ccccc3c21 [Imiquimod] | 0.985 | 1.31 | 0.897 | 1.07
11 | CC[C@@H](CO)NCCN[C@@H](CC)CO.Cl.Cl [Ethambutol dihydrochloride] | 0.966 | 1.2 | 0.965 | 1.08
12 | CC(=O)O[C@H]1C(=O)[C@]2(C)[C@@H](O)C[C@H]3OC[C@@]3(OC(C)=O)[C@@H]2[C@@H](OC(=O)c2ccccc2)[C@]2(O)C[C@H](OC(=O)[C@H](O)[C@@H](NC(=O)c3ccccc3)c3ccccc3)C(C)=C1C2(C)C [Paclitaxel] | 0.453 (active) | 0.569 | 1.06 | 0.526 (active)
13 | COc1ccc(/C=C\c2cc(OC)c(OC)c(OC)c2)cc1OP(=O)([O-])[O-].[Na+].[Na+] [Fosbretabulin Disodium] | 0.599 | 0.64 | – | –
14 | C[C@@H](Oc1cc(-c2cnn(C3CCNCC3)c2)cnc1N)c1c(Cl)ccc(F)c1Cl [Crizotinib] | 1.06 | 0.986 | – | –
15 | CN(C)C(=N)N=C(N)N.Cl [Metformin hydrochloride] | 1.03 | 1.07 | 0.843 | 1.08
16 | Nc1nc([O-])c2c(CCc3ccc(C(=O)N[C@@H](CCC(=O)[O-])C(=O)[O-])cc3)c[nH]c2n1.[Na+].[Na+] [Pemetrexed disodium] | 0.857 | 1.05 | 0.818 | 0.881
17 | C=CC(=O)Nc1cc(Nc2nccc(-c3cn(C)c4ccccc34)n2)c(OC)cc1N(C)CCN(C)C [Osimertinib] | 0.923 | 1.16 | – | –
18 | Cl.NNc1nncc2ccccc12 [Hydralazine hydrochloride] | 1.17 | 1.12 | 1.03 | 1.19
19 | CC(=O)O[C@@]12CO[C@@H]1C[C@H](O)[C@@]1(C)C(=O)[C@H](O)C3=C(C)[C@@H](OC(=O)[C@H](O)[C@@H](NC(=O)OC(C)(C)C)c4ccccc4)C[C@@](O)([C@@H](OC(=O)c4ccccc4)[C@H]21)C3(C)C [Docetaxel] | 0.61 | 0.707 | 1.07 | 0.609 (active)
